# Data from PubChem BioAssay (Tox21).
# Inconclusive results are not listed. The source made the active and inactive calls. Calls follow the shape of the dose curve; as a rule, active = well fitted cell-killing curve with a large enough effect in the repeat runs; inconclusive = weak or mixed curves, or effect the other way; inactive = flat fitted curve, though single readings scatter.
# Experiment: Caspase-3/7 induction in HepG2 cells by small molecules, qHTS cell viability counter screen (AID 1346981); also: nearly all actives have a fitted effect of over 30% in size
# Details: CellTiter-Fluor fluorescence, 17 h; series mostly up to 92.4 µM; activity change, negative = cytotoxicity: at the top concentration
# Text: U.S. Tox21 Program National Center for Advancing Translational Sciences [NCATS] NIH Chemical Genomics Center [NCGC] U.S. Environmental Protection Agency [EPA] National Institutes of Environmental Health Sciences [NIEHS] National Toxicology Program [NTP] U.S. Food and Drug Administration [FDA] Tox21 Assay Overview: Apoptosis is a process of programmed cell death and plays a central role in the development of multicellular organisms. It is a highly regulated process and induces cell death by activating caspases, which are the members of cysteine aspartic acid-specific protease (caspase) family. Caspases involved in apoptosis are classified by their mechanism of action as initiator caspases (caspase-2, -8, -9 and -10) and executioner caspases (caspase-3, -6, and -7). Inhibition of apoptosis results in number of cancers, autoimmune diseases, inflammatory diseases and viral infection. To identify small molecule compounds that induce apoptosis, a homogeneous, luminescent Caspase-Glo 3/7 assay was used. Wild type HepG2 cells were used to screen Tox21 libraries for identifying caspase-3/7 activity inducers. Also cytotoxicity of the compounds was tested in parallel by measuring the cell viability using CellTiter-Fluor assay system in the same wells.
# Tox21 Assay Protocol Summary: HepG2 cells were dispensed at 2,000 per well in 5uL of culture medium into white solid bottom 1536-well plates (Corning Life Sciences, Corning, NY) using a Multidrop Combi (Thermo Scientific, Waltham, MA) dispenser. The assay plates were incubated at 37 C and 5% CO2 for 5hr, and then 23nL of compounds dissolved in DMSO and positive control were transferred using a Pintool station ([…], San Diego, CA). The assay plates were incubated at 37C and 5% CO2 for 17hr. For cytotoxicity read, after 16hr incubation at 37C, 1uL CellTiter-Fluor reagent (Promega Corporation, Madison, WI) was added to each well of the assay plates using Flying Reagent Dispenser (FRD, Aurora Discovery, San Diego, CA). After 1hr incubation at 37C and 5% CO2, the fluorescence signal was quantified using a ViewLux plate reader (PerkinElmer, Shelton, CT).
# % is scaled to controls: 0 for no effect and ±100 for the full control effect; potency is read from the fitted curve at half-maximal effect.
SMILES,"activity change, negative = cytotoxicity",Potency
O=C(Nc1ccccc1)Nc1ccccc1,-1.55% (inactive),–
CCCCC(CC)COC(=O)COc1ccc(Cl)cc1C (stereo not given),-0.0605% (inactive),–
C/C=C/C=C/CCCCCCCO,-9.66% (inactive),–
C[Si]1(C)O[Si](C)(C)O[Si](C)(C)O1,-0.867% (inactive),–
C=CCOC(=O)/C=C\C(=O)OCC=C,4.72% (inactive),–
O=C(c1ccc(O)cc1)c1ccc(Cl)cc1,-28.2% (inactive),–
COc1ccc(CCC(=O)c2c(O)cc(O[C@@H]3O[C@H](CO)[C@@H](O)[C@H](O)[C@H]3O[C@@H]3O[C@@H](C)[C@H](O)[C@@H](O)[C@H]3O)cc2O)cc1O,2.77% (inactive),–
CCC(C)=O,-1.12% (inactive),–
O=C(O)c1cccnc1C(=O)O,1.35% (inactive),–
C[C@]12CCC(=O)C=C1C=C[C@@H]1[C@@H]2CC[C@@]2(C)[C@H]1CC[C@@]21CCC(=O)O1,0.23% [at 42.5 µM] (inactive),–
CCCC1C(CC)=CC(CC)=CN1c1ccccc1 (stereo not given),-8.73% (inactive),–
O=C(CCCCCCCCC#CI)Oc1ccccc1,1.72% [at 42.5 µM] (inactive),–
CCCCOC(=O)CCS,2.74% (inactive),–
N#C/C(=C1\SCC(c2ccccc2Cl)S1)n1ccnc1 (stereo not given),-1.81% [at 42.5 µM] (inactive),–
COc1ccccc1N=Nc1c(S(=O)(=O)O)cc2cc(S(=O)(=O)O)cc(NC(C)=O)c2c1O,–,25.7 µM (active)
CCC(=O)Oc1ccc(/C(CC)=C(\CC)c2ccc(OC(=O)CC)cc2)cc1,-6.78% (inactive),–
CN1CCN(CCCN2c3ccccc3Sc3ccc(S(=O)(=O)N(C)C)cc32)CC1,–,29.8 µM (active)
O=C(CCC1CCN(Cc2ccccc2)CC1)c1ccc2c(c1)NCCCC2,-14.5% [at 42.5 µM] (inactive),–
COCC(O)CO (stereo not given),-2.11% (inactive),–
CC1(C)O[C@@H]2C[C@H]3[C@@H]4CCC5=CC(=O)C=C[C@]5(C)[C@H]4[C@@H](O)C[C@]3(C)[C@]2(C(=O)CO)O1,-4.2% [at 42.5 µM] (inactive),–

SMILES,"activity change, negative = cytotoxicity",Potency
O=C(N[C@@H](c1ccccc1)[C@@H]1CCCCN1)c1cccc(C(F)(F)F)c1Cl,–,61.1 µM (active)
CCC(C(=O)OCCN(CC)CC)c1ccccc1 (stereo not given),7.18% [at 42.5 µM] (inactive),–
OCCSc1ccccc1,1.23% (inactive),–
COCCOC,–,13 µM (active)
CC(=O)Oc1ccc2c(c1)CC[C@@H]1[C@@H]2CC[C@]2(C)[C@@H](O)CC[C@@H]12,-4.57% [at 42.5 µM] (inactive),–
O=C(CS)OCCOC(=O)CS,4.14% (inactive),–
CCOC(=O)CC(=O)C(=O)OCC,4.64% (inactive),–
COC(=O)Nc1nc2ccc(C(=O)c3cccs3)cc2[nH]1,-5.11% [at 42.5 µM] (inactive),–
CCOC(=O)[C@@H](C)Oc1ccc(Oc2nc3ccc(Cl)cc3o2)cc1,-0.388% (inactive),–
O=C(O)c1cccc(O)c1,-2.06% (inactive),–
CCCCCCCCCCCC[N+](C)(C)CC(=O)[O-],-0.263% (inactive),–
CCCCCCOC(=O)CCCCCCCC(=O)OCCCCCC,1.76% (inactive),–
C(=C\c1ccccc1)/CN1CCN(C(c2ccccc2)c2ccccc2)CC1,-0.51% [at 42.5 µM] (inactive),–
NC(=O)N(O)[C@@H]1C=C[C@H](Oc2cccc(Oc3ccc(F)cc3)c2)C1,-11.1% (inactive),–
Nc1ccc(C(=O)OCCCOC(=O)c2ccc(N)cc2)cc1,-0.0545% (inactive),–
NC(=O)Nc1ccc(Cl)c(Cl)c1,-0.353% (inactive),–
CCCOC(=O)c1ccc(N)cc1,-0.247% [at 42.5 µM] (inactive),–
CC(C)C(OC(=O)c1ccccc1)C(C)(C)COC(=O)c1ccccc1 (stereo not given),0.0122% (inactive),–
CC(C)CCCCCOC(=O)CCCCC(=O)OCCCCCC(C)C,6.27% (inactive),–
CC1CC(=O)NN=C1c1ccc(NCC(C)(C)NCC(O)COc2cc(Cl)ccc2C#N)cc1 (stereo not given),-9.64% [at 42.5 µM] (inactive),–
